Results from ChEMBL document CHEMBL4513216, “Probing the Open Global Health Chemical Diversity Library for Multistage-Active Starting Points for Next-Generation Antimalarials” (ACS Infect Dis, 2020).
Out of some 69,000 compounds screened, about 8,600 (12%) showed an effect of 50% or more. This is one part of a sample in which strong results are shown more often than they occur.

The molecules below were run on Plasmodium berghei (assay: Screen against P. berghei liver stage (PbLuc), transformed with Luciferase, at 10uM). Conditions: tested at 10 uM.
Type: functional, HepG2

Structure (SMILES)	INHIBITION
COc1ccc(-c2nc(CNC3CCc4nc(C)nn4C3)no2)cc1 (stereo unspecified)	56.6%
O=C(Cc1ccccc1Cl)Nc1ccn(CCN2CCOCC2)n1	45.8%
Cn1cc(CN2CCCC3(CCN(c4nncs4)C3)C2)cn1 (stereo unspecified)	22.4%
c1coc(CN2CCO[C@@]3(CCC[C@@H]3COCc3nccs3)C2)c1	53.2%
COc1ccc(C)cc1NC(=O)Nc1cnc(N2CCN(C)CC2)nc1	38.7%
CC(=O)N1CCCC1CCc1ccnc(-c2cncnc2)c1 (stereo unspecified)	27.45%
Cc1cnn(CC2CCCN2C(=O)c2cccc(F)c2F)c1 (stereo unspecified)	-65.3%
CCOC(=O)CCCNc1nc(C(C)(C)C)nc2c1cnn2C	27.9%
CC(=O)N(C)Cc1cccc(NC(=O)CCCc2nc(C(C)C)no2)c1	-32.9%
CCOc1cc(C(=O)N2CCN(C)CC2)cc2occc12	44.1%
Cc1csc(CNC(=O)NCC2(c3ccc4c(c3)OCO4)CC2)n1	2.29%
CCn1nc(C)c2nc(C(C)C)nc(N3CCOCC3)c21	-38.8%
Cc1cc(-c2cnc(N3CCCCCC3)nc2-c2cccnc2C)on1	59.3%
CCN(C)CC1CCN(C(=O)Nc2ccc(C)cc2)C1 (stereo unspecified)	-45.4%
Cc1cc(O)ncc1NS(=O)(=O)c1cccc(F)c1F	69.9%
Cc1cccc(CN2CCN(Cc3ccccc3)CC(O)C2)n1 (stereo unspecified)	16.8%

Structure (SMILES)	INHIBITION
Cc1nn(C(C)C)cc1S(=O)(=O)N(C)Cc1nonc1C	11.8%
c1cc2nccc(CC3CCCN(C4CCOCC4)CC3)c2cn1 (stereo unspecified)	15.9%
CN(CC1CCOC1)c1ncc(Br)cn1 (stereo unspecified)	12.8%
O=C(CCc1ccccc1F)NC1CCCN(c2ccccn2)C1 (stereo unspecified)	-40.55%
O=C(NC1CC1)N1Cc2[nH]nc(COc3cccnc3)c2C1	-4.02%
Cc1nc(NC(=O)CN2C(=O)c3ccccc3NC2C(C)C)sc1C (stereo unspecified)	32.2%
CCOc1ccc(Br)cc1-c1cc(N)[nH]n1	-21.3%
CC(C)(N)c1cn(C2CCN(C3CCSCC3)CC2)nn1	-7.77%
Cc1cc(C(=O)N(C)Cc2ccccc2OCC(C)C)cc(=O)[nH]1	58.1%
CC[C@@H]1N(Cc2ccsc2)CCC[C@]12CCC(=O)N2C	23.2%
Cc1ccc(S(=O)(=O)n2ccn(C(=O)COc3ccccc3)c2=O)cc1	44.1%
CN(C)C(=O)CN1CC[C@]2(CN(CC3CC3)C[C@H]2c2ccccc2)C1=O	26.5%
Cc1ccc(S(=O)(=O)N2CCCCC(N3CCN(C)CC3)C2)cc1F (stereo unspecified)	71.3%
CN(C)c1ccccc1C(=O)N1CCCC(c2ccc(C(=O)O)cc2)C1 (stereo unspecified)	18.6%
COCc1ccccc1C(=O)N1CCCC(c2cc(C)[nH]n2)C1 (stereo unspecified)	40.9%
